PubChem BioAssay (Tox21)
Records with an inconclusive call do not appear. Activity calls are given as the source filed them. Unless noted, calls come from the whole dose curve.

Legend:
[1] = qHTS assay to identify small molecule antagonists of the vitamin D receptor (VDR) signaling pathway - cell viability counter screen (AID 743225; active = well fitted cell-killing curve with a large enough effect in the repeat runs; note: nearly all actives have a fitted effect of over 50% in size)
How it was run: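 Cytotoxicity counter screen read by CellTiter-Glo luminescence (30 min, room temperature) in the same wells as the VDR-bla antagonist readout. HEK 293T VDR-UAS-bla cells had 16 h at 37C with compound and 3 nM (final) 1-alpha,25-dihydroxyvitamin D3, then 2 h with FRET substrate.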

[2] = qHTS assay to identify small molecule agonists of the NFkB signaling pathway (AID 1159509; active = well fitted curve in the direction sought with a large enough effect in the signal ratio in the repeat runs, not every such curve was filed as active; the % refers to the signal ratio; note: series mostly up to about 61 µM)
How it was run: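 NFkB-bla ME-180 cells with a beta-lactamase reporter under an NF-kB response element were plated overnight, treated with compounds in DMSO for 5 hr at 37 C, then loaded with FRET substrate for 1.5 hr at room temperature.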

[3] = qHTS assay to identify small molecule agonists of the NFkB signaling pathway - cell viability counter screen (AID 1159515); note: series mostly up to about 61 µM; nearly all actives have a fitted effect of over 55% in size
How it was run: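 Using the same wells as the NFkB reporter read, ME-180 NFkB-bla cells given compounds for 5 hr were assessed for viability via CellTiter-Glo, with luminescence taken after a 30 min room-temperature incubation.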

[4] = qHTS assay to identify small molecule agonists of the endoplasmic reticulum stress response signaling pathway (AID 1159516; active = well fitted activation curve with a large enough effect in the signal ratio in the repeat runs, not every such curve was filed as active; the % refers to the signal ratio)
How it was run: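 An ESRE-bla HeLa cell assay: compounds were pin-transferred from DMSO onto overnight-plated cells and left 5 hr at 37 C. Substrate was then loaded for 2 hr at room temperature before reading fluorescence at 460 nm and 530 nm.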

[5] = qHTS assay to identify small molecule agonists of the endoplasmic reticulum stress response signaling pathway - cell viability counter screen (AID 1159517);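 note: HeLa cells carrying an ER stress response element beta-lactamase reporter; series mostly up to about 61 µM; nearly all actives have a fitted effect of over 50% in size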
How it was run: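 Counter-screen wells were identical to the reporter wells. Cells were plated at 1,500 per well and dosed for 5 hr, then read for luminescence 30 min after CellTiter-Glo addition.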

[6] = qHTS assay to identify small molecule antagonists of the retinoid-related orphan receptor gamma (ROR-gamma) signaling pathway - cell viability counter screen (AID 1159520; active = well fitted cell-killing curve with a large enough effect in the repeat runs; note: nearly all actives have a fitted effect of over 50% in size; note: potency is the fitted concentration of half-maximal effect)
How it was run: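 Tet-on ROR gamma CHO cells were given compounds for 2 hr, then doxycycline hyclate at 1 uM final, and incubated 16 hr at 37 C. Viability was measured as ATP content by CellTiter-Glo luminescence.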

[7] = qHTS assay to identify small molecule agonists of the AP-1 signaling pathway - cell viability counter screen (AID 1159525); note: nearly all actives have a fitted effect of over 55% in size
How it was run: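 AP-1-bla ME-180 cells in Opti-MEM with 0.5% dialyzed FBS, compound exposure 5 h at 37 C in 15-point titration. Viability read in the same wells as ATP content by CellTiter-Glo luminescence, normalised to tetra-n-octylammonium bromide and DMSO controls.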

[8] = qHTS assay to identify small molecule agonists of the AP-1 signaling pathway (AID 1159526)
[9] = target: Retinoic acid receptor RXR-alpha (Homo sapiens) (UniProt P19793); assay: qHTS assay to identify small molecule agonists of the RXR signaling pathway (AID 1159527); note: nearly all actives have a fitted effect of over 35% in size
How it was run: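 Agonist-mode beta-lactamase reporter assay: HEK 293T RXR-alpha-UAS-bla cells treated 16 hr at 37 C with compounds, 9-cis retinoic acid as positive control. LiveBLAzer FRET substrate, 405 nm excitation, 460/530 nm emission.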

Measured: Potency

Chain of Retinoic acid receptor RXR-alpha (Homo sapiens) (P19793 whole entry, looked up): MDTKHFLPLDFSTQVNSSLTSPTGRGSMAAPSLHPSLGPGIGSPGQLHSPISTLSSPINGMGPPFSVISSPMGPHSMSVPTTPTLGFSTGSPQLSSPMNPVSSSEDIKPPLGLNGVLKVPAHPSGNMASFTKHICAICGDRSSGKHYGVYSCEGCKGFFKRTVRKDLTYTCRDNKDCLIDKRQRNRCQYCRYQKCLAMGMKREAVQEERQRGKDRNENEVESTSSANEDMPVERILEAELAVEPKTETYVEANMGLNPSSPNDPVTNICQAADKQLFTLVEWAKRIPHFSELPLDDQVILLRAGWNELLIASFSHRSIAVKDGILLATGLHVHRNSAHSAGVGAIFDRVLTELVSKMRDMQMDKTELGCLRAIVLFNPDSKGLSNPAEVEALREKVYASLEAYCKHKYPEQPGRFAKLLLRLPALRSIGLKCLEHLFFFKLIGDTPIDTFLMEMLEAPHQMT

CC(=O)[C@H]1CC[C@H]2[C@@H]3C[C@H](C)C4=CC(=O)CC[C@]4(C)[C@H]3[C@@H](O)C[C@]12C
not listed: [8] | [9]
inactive: all other assays above

CCC(C(=O)OCCN(CC)CC)c1ccccc1 (stereo not given)
not listed: [8] | [9]
inactive: all other assays above

Nc1ccc(C(=O)OCCCOC(=O)c2ccc(N)cc2)cc1
not listed: [9]
inactive: all other assays above

CC1(C)O[C@@H]2C[C@H]3[C@@H]4CCC5=CC(=O)C=C[C@]5(C)[C@H]4[C@@H](O)C[C@]3(C)[C@]2(C(=O)CO)O1
not listed: [1] | [8]
inactive: all other assays above

Nc1nc(Cl)nc2c1ncn2[C@@H]1O[C@H](CO)[C@@H](O)[C@@H]1F
not listed: [7]
inactive: all other assays above

CC1=CC(O)CC(C)(C)C1 (stereo not given)
not listed: [9]
inactive: all other assays above

CCN(Cc1cccc(S(=O)(=O)O)c1)c1ccc(C(=C2C=CC(=[N+](CC)Cc3cccc(S(=O)(=O)[O-])c3)C=C2)c2ccccc2)cc1
not listed: [1] | [8]
inactive: all other assays above

Cc1cc(OI)c(C(C)C)cc1-c1cc(C(C)C)c(OI)cc1C
not listed: [8]
inactive: all other assays above

CCCc1c(OCCCOc2ccc(OCC(=O)O)cc2)ccc(C(C)=O)c1O
not listed: [8] | [9]
inactive: all other assays above

COCC(O)CO (stereo not given)
not listed: [8]
inactive: all other assays above

CN1C(=O)CC(C)(c2ccccc2)C1=O (stereo not given)
not listed: [8]
inactive: all other assays above

O=C1OCCN1/N=C/c1ccc([N+](=O)[O-])o1
not listed: [9]
inactive: all other assays above

O=[N+]([O-])c1cccc(S(=O)(=O)NCCNS(=O)(=O)c2cccc([N+](=O)[O-])c2)c1
not listed: [7]
inactive: all other assays above

CN1Cc2cc(C(=O)N3CCC(C4CCNCC4)CC3)ccc2N[C@@H](CC(=O)O)C1=O
not listed: [9]
inactive: all other assays above

CCCCCCCCCCOS(=O)(=O)O
not listed: [8] | [9]
inactive: all other assays above

O=C(CCCN1CCC(O)(c2ccc(Br)cc2)CC1)c1ccc(F)cc1
not listed: [9]
inactive: all other assays above

Oc1ccc(Nc2ccccc2)cc1
not listed: [1] | [7] | [9]
inactive: all other assays above

O=C1NCCN1
not listed: [9]
inactive: all other assays above

O=C(NCCCN1CCOCC1)c1ccc(Cl)cc1
not listed: [9]
inactive: all other assays above

CC1CC(=O)NN=C1c1ccc(NCC(C)(C)NCC(O)COc2cc(Cl)ccc2C#N)cc1 (stereo not given)
not listed: [8] | [9]
inactive: all other assays above

COc1ccc(CCC(=O)c2c(O)cc(O[C@@H]3O[C@H](CO)[C@@H](O)[C@H](O)[C@H]3O[C@@H]3O[C@@H](C)[C@H](O)[C@@H](O)[C@H]3O)cc2O)cc1O
not listed: [9]
inactive: all other assays above

CCOC(=N)CC(=O)OCC
not listed: [9]
inactive: all other assays above

Cc1occc1C(=O)Nc1ccc(C(=O)N2CCC(F)(F)/C(=C\C(=O)N3CCC(N4CCCCC4)CC3)c3ccccc32)cc1
not listed: [8] | [9]
inactive: all other assays above

O=C(CCCCCCC(=O)Nc1ccccc1)NO
active: [6] 7.5 µM
not listed: [9]
inactive: all other assays above

CC1CC(O)CC(C)(C)C1 (stereo not given)
not listed: [9]
inactive: all other assays above

C[N+](C)(C)CCOC(N)=O
not listed: [8] | [9]
inactive: all other assays above

CCC(C)=O
not listed: [9]
inactive: all other assays above

CCOC(=O)OCC
not listed: [9]
inactive: all other assays above

COC(=O)Nc1nc2ccc(C(=O)c3cccs3)cc2[nH]1
not listed: [8] | [9]
inactive: all other assays above
